# What was measured:
# Test in all cases: DAPPL (digital affinity profiling via proximity ligation, sequencing); 10 mM Tris-HCl pH 7.5, 50 mM NaCl, 1 mM DTT, 4% glycerol, room temperature, 30 min; GST-TFs on glutathione beads, 16-mer random dsDNA library, 0.1% formaldehyde crosslink after washing; high values mean tight binding
# FEV = target: T1, FEV (Homo sapiens, UniProt Q99581 1-238); conditions: protein: recombinant; tags: N-terminal GST; dsDNA, one strand shown
# T1 sequence: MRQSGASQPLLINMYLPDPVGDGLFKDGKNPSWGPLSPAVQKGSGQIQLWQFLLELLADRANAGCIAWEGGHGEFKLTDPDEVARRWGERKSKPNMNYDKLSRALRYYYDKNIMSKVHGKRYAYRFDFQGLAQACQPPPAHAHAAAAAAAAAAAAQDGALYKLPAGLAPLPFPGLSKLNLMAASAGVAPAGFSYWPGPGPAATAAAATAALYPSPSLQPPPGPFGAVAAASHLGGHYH
# Procedure, shortened: (§1)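 Binding signal is each hexamer's read frequency for a factor divided by its frequency in the tag-only sample. The factors were GST-fused human transcription factors from yeast, captured on glutathione beads, DNA-barcoded and pooled with that sample. Pools were incubated with 200 nmole of a random double-stranded 16-mer DNA library in Tris/NaCl/DTT/glycerol buffer at room temperature for 30 min, then washed, crosslinked with 0.1% formaldehyde, proximity-ligated with BsaI/T4 ligase (1 h, 37 °C), PCR-amplified and sequenced on an Illumina NextSeq500.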
# ETV5 = ETV5 (Homo sapiens, UniProt P41161 1-510); conditions: protein: recombinant; tags: N-terminal GST; dsDNA, one strand shown
# Chain of ETV5 (P41161 whole entry): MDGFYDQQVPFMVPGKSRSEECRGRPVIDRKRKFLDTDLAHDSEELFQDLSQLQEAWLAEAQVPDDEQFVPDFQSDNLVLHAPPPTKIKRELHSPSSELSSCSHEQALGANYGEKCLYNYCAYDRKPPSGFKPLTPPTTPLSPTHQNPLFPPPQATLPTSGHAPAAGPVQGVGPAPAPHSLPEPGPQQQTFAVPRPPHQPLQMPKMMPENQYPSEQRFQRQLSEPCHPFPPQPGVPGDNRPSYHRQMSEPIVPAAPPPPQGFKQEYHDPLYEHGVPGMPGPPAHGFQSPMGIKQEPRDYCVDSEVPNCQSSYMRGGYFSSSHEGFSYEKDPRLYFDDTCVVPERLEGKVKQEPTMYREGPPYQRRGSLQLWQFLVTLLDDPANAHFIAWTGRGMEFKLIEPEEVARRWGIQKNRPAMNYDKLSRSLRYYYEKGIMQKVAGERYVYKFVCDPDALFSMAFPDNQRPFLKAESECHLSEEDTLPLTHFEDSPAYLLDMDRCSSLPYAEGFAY
# Procedure, shortened: as §1
# HSF1 = HSF1 (Homo sapiens, UniProt Q00613 1-529); conditions: protein: recombinant; tags: N-terminal GST; chain copies: 3; dsDNA, one strand shown
# Chain of HSF1 (Q00613 whole entry): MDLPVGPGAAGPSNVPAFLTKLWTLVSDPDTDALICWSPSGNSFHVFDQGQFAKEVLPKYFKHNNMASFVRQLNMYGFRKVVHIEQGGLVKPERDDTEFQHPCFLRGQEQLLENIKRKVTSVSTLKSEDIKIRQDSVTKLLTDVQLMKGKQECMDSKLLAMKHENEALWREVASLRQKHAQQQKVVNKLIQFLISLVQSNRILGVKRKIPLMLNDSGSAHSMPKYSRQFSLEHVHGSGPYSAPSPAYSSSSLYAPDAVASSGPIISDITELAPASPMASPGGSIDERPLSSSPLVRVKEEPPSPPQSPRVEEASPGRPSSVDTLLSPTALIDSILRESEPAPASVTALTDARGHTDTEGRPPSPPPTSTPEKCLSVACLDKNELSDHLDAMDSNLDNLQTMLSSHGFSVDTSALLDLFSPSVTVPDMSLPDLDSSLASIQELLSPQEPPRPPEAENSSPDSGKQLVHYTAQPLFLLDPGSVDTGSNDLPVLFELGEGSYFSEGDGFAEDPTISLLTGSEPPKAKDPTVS
# Procedure, shortened: as §1
# SPIC = target: T2, SPIC (Homo sapiens, UniProt Q8N5J4 1-248); conditions: protein: recombinant; tags: N-terminal GST; dsDNA, one strand shown
# T2 sequence: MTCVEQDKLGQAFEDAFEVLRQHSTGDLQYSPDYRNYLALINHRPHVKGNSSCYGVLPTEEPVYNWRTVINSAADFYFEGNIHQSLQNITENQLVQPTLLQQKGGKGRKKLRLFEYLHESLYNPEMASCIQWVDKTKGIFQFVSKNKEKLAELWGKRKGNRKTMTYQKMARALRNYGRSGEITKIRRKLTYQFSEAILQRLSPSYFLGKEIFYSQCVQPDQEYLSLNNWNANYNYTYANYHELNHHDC
# Procedure, shortened: as §1
# ELF4 = ELF4 (Homo sapiens, UniProt Q99607 1-663); conditions: protein: recombinant; tags: N-terminal GST; dsDNA, one strand shown
# Chain of ELF4 (Q99607 whole entry): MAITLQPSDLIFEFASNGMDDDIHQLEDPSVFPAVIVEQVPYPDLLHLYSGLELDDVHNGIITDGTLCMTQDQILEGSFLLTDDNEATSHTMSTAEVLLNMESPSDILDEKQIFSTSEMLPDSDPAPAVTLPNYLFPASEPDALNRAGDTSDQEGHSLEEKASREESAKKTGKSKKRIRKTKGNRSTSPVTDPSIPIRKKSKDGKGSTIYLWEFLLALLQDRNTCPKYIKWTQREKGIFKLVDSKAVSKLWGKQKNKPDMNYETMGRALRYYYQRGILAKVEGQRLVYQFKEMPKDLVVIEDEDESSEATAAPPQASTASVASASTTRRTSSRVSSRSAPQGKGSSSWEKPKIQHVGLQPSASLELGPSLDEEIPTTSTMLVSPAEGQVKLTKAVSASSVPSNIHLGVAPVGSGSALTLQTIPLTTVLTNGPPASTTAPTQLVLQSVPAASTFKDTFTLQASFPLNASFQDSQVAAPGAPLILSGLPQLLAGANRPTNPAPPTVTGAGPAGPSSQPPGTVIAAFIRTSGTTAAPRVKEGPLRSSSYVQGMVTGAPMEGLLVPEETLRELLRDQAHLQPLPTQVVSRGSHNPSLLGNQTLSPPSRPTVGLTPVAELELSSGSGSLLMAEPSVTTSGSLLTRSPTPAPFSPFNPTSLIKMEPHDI
# Procedure, shortened: as §1
# ELK4 = target: T3, ELK4 (Homo sapiens, UniProt P28324-2 1-405); conditions: protein: recombinant; tags: N-terminal GST; dsDNA, one strand shown
# T3 sequence: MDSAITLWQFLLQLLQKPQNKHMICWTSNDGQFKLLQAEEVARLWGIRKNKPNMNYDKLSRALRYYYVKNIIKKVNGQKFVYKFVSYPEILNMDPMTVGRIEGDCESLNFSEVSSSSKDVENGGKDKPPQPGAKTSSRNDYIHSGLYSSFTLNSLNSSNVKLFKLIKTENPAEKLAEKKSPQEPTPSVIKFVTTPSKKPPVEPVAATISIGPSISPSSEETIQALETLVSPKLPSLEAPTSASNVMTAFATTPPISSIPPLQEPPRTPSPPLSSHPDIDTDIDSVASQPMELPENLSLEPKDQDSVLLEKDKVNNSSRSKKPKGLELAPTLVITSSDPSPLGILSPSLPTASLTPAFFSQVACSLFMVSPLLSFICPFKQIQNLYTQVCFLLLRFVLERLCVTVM
# Procedure, shortened: as §1
# ETV2 = target: T4, ETV2 (Homo sapiens, UniProt O00321 1-342); conditions: protein: recombinant; tags: N-terminal GST; dsDNA, one strand shown
# T4 sequence: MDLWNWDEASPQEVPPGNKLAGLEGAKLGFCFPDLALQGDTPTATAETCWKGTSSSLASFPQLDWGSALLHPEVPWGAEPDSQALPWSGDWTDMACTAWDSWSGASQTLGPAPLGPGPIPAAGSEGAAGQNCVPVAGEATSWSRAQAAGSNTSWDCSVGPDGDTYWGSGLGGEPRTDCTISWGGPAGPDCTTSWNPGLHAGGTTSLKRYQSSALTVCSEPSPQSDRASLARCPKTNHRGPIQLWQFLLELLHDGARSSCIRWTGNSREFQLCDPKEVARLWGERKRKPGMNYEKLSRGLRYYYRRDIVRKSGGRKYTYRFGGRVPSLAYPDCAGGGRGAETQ
# Procedure, shortened: as §1
# ELF3 = target: T5, ELF3 (Homo sapiens, UniProt P78545 1-371); conditions: protein: recombinant; tags: N-terminal GST; dsDNA, one strand shown
# T5 sequence: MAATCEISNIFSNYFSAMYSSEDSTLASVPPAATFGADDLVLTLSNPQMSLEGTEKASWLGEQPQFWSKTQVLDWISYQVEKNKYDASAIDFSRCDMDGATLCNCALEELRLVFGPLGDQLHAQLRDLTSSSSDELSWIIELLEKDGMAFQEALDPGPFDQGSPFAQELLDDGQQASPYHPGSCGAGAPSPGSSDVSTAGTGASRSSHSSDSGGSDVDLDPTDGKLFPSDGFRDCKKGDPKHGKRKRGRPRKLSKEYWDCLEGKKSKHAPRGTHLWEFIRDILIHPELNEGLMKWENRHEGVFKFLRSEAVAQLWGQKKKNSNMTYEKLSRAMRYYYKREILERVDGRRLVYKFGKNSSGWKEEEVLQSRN
# Procedure, shortened: as §1
# CRX = CRX (Homo sapiens, UniProt O43186 1-299); conditions: protein: recombinant; tags: N-terminal GST; dsDNA, one strand shown
# Chain of CRX (O43186 whole entry): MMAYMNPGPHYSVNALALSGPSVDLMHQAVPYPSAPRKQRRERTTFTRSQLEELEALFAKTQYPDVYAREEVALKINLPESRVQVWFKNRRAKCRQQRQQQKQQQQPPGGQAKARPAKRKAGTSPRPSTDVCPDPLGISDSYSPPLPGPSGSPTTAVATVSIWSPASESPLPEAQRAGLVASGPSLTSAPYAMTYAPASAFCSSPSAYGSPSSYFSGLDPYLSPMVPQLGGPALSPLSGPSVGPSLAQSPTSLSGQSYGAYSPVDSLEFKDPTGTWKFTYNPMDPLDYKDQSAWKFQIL
# Procedure, shortened: as §1
# ETV1 = ETV1 (Homo sapiens, UniProt P50549 1-477); conditions: protein: recombinant; tags: N-terminal GST; dsDNA, one strand shown
# Chain of ETV1 (P50549 whole entry): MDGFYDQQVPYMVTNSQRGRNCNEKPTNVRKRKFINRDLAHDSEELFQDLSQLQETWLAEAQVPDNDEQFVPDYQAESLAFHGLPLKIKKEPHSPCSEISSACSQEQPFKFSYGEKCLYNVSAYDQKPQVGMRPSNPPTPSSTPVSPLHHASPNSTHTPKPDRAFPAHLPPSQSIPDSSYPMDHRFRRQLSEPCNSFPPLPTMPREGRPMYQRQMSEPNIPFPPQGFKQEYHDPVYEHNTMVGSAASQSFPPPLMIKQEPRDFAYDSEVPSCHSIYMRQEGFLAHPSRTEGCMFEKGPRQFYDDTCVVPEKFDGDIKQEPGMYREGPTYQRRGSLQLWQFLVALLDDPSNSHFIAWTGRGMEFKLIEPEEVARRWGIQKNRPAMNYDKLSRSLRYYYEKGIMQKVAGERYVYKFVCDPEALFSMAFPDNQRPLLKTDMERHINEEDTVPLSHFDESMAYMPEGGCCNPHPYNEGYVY
# Procedure, shortened: as §1
# ERF = target: T6, ERF (Homo sapiens, UniProt P50548 1-548); conditions: protein: recombinant; tags: N-terminal GST; dsDNA, one strand shown
# T6 sequence: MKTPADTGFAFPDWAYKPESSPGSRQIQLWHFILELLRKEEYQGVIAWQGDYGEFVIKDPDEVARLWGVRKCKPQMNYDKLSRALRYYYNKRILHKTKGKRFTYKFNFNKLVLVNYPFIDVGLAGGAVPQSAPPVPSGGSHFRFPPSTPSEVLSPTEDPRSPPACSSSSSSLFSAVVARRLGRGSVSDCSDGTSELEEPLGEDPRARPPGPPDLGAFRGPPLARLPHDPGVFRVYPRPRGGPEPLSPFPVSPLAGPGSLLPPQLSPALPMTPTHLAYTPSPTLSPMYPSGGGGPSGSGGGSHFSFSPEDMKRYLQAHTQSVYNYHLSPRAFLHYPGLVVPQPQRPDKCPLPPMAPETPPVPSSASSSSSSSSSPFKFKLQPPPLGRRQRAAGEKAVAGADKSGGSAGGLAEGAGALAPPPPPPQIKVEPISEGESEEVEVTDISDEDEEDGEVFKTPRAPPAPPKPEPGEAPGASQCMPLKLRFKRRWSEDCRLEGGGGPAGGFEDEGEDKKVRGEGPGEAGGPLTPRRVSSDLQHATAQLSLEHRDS
# Procedure, shortened: as §1
# ETV3L = target: T7, ETV3L (Homo sapiens, UniProt Q6ZN32 1-361); conditions: protein: recombinant; tags: N-terminal GST; dsDNA, one strand shown
# T7 sequence: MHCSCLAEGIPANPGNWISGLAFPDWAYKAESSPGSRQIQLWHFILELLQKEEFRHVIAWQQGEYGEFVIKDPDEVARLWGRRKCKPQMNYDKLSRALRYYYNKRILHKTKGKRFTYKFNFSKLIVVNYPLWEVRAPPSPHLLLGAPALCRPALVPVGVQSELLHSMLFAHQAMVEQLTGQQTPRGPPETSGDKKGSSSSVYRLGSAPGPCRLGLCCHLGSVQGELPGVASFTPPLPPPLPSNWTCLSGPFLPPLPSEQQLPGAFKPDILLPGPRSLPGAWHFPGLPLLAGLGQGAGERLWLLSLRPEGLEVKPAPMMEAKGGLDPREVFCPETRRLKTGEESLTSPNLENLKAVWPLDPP
# Procedure, shortened: as §1
# ETS2 = target: T8, ETS2 (Homo sapiens, UniProt P15036 1-469); conditions: protein: recombinant; tags: N-terminal GST; dsDNA, one strand shown
# T8 sequence: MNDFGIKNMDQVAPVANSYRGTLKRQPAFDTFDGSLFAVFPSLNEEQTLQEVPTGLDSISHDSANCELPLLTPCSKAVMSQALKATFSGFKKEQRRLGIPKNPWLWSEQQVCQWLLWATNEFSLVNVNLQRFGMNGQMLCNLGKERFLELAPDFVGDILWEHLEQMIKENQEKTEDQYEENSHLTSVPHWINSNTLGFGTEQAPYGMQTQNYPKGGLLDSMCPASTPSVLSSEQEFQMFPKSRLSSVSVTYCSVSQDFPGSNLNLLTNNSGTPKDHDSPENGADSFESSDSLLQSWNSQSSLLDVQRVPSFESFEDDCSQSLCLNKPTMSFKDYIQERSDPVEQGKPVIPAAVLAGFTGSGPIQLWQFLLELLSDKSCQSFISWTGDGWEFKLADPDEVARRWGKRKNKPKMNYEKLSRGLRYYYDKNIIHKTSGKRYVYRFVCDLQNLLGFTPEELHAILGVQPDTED
# Procedure, shortened: as §1
# SPDEF = target: T9, SPDEF (Homo sapiens, UniProt O95238 1-335); conditions: protein: recombinant; tags: N-terminal GST; dsDNA, one strand shown
# T9 sequence: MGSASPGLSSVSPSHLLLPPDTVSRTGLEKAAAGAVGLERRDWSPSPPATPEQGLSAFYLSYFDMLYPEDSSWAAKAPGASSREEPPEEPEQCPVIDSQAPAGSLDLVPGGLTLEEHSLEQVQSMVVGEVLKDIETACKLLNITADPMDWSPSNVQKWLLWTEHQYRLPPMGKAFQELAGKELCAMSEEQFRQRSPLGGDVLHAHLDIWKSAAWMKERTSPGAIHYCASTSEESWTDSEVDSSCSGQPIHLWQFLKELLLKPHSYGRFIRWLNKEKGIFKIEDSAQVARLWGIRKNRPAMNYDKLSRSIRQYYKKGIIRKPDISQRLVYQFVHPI
# Procedure, shortened: as §1
# ETV7 = target: T10, ETV7 (Homo sapiens, UniProt Q9Y603 1-341); conditions: protein: recombinant; tags: N-terminal GST; dsDNA, one strand shown
# T10 sequence: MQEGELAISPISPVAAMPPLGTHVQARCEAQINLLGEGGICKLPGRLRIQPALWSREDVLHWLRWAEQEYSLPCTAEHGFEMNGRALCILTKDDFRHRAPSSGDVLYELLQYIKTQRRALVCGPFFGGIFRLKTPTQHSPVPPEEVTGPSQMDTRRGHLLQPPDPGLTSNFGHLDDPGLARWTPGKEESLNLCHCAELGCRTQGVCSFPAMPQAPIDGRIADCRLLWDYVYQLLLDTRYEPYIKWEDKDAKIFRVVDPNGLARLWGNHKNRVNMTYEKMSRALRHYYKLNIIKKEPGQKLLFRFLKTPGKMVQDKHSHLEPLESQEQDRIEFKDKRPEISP
# Procedure, shortened: as §1
# ELF5 = target: T11, ELF5 (Homo sapiens, UniProt Q9UKW6-2 1-255); conditions: protein: recombinant; tags: N-terminal GST; dsDNA, one strand shown
# T11 sequence: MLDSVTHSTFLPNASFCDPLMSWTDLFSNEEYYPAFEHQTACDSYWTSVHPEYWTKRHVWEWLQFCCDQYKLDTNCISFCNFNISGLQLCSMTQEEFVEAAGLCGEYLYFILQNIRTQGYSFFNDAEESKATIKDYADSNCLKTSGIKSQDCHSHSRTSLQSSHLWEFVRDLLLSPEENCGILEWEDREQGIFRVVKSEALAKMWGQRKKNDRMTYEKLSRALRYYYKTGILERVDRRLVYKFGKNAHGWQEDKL
# Procedure, shortened: as §1
# ETV3 = target: T12, ETV3 (Homo sapiens, UniProt P41162-2 1-143); conditions: protein: recombinant; tags: N-terminal GST; dsDNA, one strand shown
# T12 sequence: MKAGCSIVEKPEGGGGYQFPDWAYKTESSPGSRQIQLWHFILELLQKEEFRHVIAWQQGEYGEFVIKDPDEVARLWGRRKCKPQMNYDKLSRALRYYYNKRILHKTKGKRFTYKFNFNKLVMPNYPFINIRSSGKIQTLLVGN
# Procedure, shortened: as §1
# ETV6 = ETV6 (Homo sapiens, UniProt P41212 1-452); conditions: protein: recombinant; tags: N-terminal GST; dsDNA, one strand shown
# Chain of ETV6 (P41212 whole entry): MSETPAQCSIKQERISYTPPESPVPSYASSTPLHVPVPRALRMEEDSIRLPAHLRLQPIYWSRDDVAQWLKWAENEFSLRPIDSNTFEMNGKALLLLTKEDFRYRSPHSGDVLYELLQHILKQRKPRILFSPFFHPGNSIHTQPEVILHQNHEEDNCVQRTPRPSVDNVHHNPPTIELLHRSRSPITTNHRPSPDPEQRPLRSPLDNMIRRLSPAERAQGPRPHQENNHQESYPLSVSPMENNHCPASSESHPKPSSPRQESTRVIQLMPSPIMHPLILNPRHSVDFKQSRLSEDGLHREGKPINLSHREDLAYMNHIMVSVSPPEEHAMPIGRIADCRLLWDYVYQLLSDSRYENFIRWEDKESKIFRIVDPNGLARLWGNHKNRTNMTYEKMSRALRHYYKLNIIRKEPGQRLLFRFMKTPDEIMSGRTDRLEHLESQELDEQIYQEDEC
# Procedure, shortened: as §1
sequence,measurement,setting,value
CAATTA,binding signal,FEV,"1.08 fold enrichment (6-mer frequency, TF over GST control)"
same,binding signal,ETV5,"1.16 fold enrichment (6-mer frequency, TF over GST control)"
same,binding signal,HSF1,"1.12 fold enrichment (6-mer frequency, TF over GST control)"
same,binding signal,SPIC,"1.05 fold enrichment (6-mer frequency, TF over GST control)"
same,binding signal,ELF4,"1.14 fold enrichment (6-mer frequency, TF over GST control)"
same,binding signal,ELK4,"1.05 fold enrichment (6-mer frequency, TF over GST control)"
same,binding signal,ETV2,"1.03 fold enrichment (6-mer frequency, TF over GST control)"
same,binding signal,ELF3,"1.22 fold enrichment (6-mer frequency, TF over GST control)"
same,binding signal,CRX,"1.25 fold enrichment (6-mer frequency, TF over GST control)"
same,binding signal,ETV1,"1.09 fold enrichment (6-mer frequency, TF over GST control)"
same,binding signal,ERF,"1.13 fold enrichment (6-mer frequency, TF over GST control)"
same,binding signal,ETV3L,"1.11 fold enrichment (6-mer frequency, TF over GST control)"
same,binding signal,ETS2,"1.16 fold enrichment (6-mer frequency, TF over GST control)"
same,binding signal,SPDEF,"1.06 fold enrichment (6-mer frequency, TF over GST control)"
same,binding signal,ETV7,"1.15 fold enrichment (6-mer frequency, TF over GST control)"
same,binding signal,ELF5,"1.13 fold enrichment (6-mer frequency, TF over GST control)"
same,binding signal,ETV3,"1.18 fold enrichment (6-mer frequency, TF over GST control)"
same,binding signal,ETV6,"1.05 fold enrichment (6-mer frequency, TF over GST control)"

# From paper PMC7862700, “An all-to-all approach to the identification of sequence-specific readers for epigenetic DNA modifications on cytosine”
